Some test systems named below: DU-145 prostate; K-562 leukemia; MALME-3M melanoma; MDA-MB-231 breast; RXF 393 renal; SF-268 CNS; SF-295 CNS; SF-539 CNS; UACC-257 melanoma; M14 melanoma; HCT-15 colon; HT29 colon; SNB-75 CNS; SNB-19 CNS; U251 CNS; PC-3 prostate; SK-MEL-5 melanoma; UACC-62 melanoma; LOX IMVI melanoma; SK-MEL-28 melanoma.
Assay in all cases: NCI-60 one-dose screen, 48 h (100 = growth as untreated, 0 = no growth, -100 = all killed)
Holding throughout (conditions): 10 µM unless noted

About 83,000 compounds went through this panel and 20% of them were active in at least one assay; those are over-represented in the sample as a whole.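 Method: cells in 96-well plates; compound added at one concentration; 48 h incubation; percent growth measured; values under 10 scored active.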 Unmarked numbers belong to inactive results. Active and inactive are the calls of the source.

Regarding `CC(C)Sc1nc(NNC(N)=S)c(C#N)c(-c2ccc(F)cc2)n1`, the growth in the assay with DU-145 prostate is 110%; in the assay with K-562 leukemia, 92.5%; with MALME-3M melanoma, 117%; with MDA-MB-231 breast it was 98%; with RXF 393 renal, 101%; in the assay on SF-268 CNS it was 101%. Moreover, the growth is 93.7% with SF-295 CNS; 91.7% in the assay with SF-539 CNS; 101% in the assay with UACC-257 melanoma; 104% in the assay on M14 melanoma; 95.9% with HCT-15 colon; 115% in the assay on HT29 colon. The growth with SNB-75 CNS is 62.6%; with SNB-19 CNS, 97%; in the assay on U251 CNS, 95%; with PC-3 prostate it was 102%; in the assay on SK-MEL-5 melanoma, 93.3%; in the assay on UACC-62 melanoma, 91.1%. The growth in the assay with LOX IMVI melanoma is 98.6%; in the assay with SK-MEL-28 melanoma, 113%.

As for `CCCCCCCCn1ccc2cc(NC(=O)Cn3cc(CN4CCCC4)nn3)ccc21`, the growth is 66.9% with DU-145 prostate; 2.29% (active) with K-562 leukemia; -63.3% (active) with MALME-3M melanoma; 11.6% in the assay with MDA-MB-231 breast; 44.6% with RXF 393 renal; 46.2% with SF-268 CNS. In addition, the growth with SF-295 CNS was -68.3% (active); with SF-539 CNS it was 78.9%; in the assay with UACC-257 melanoma, 51.6%; in the assay on M14 melanoma, -66.5% (active); in the assay with HCT-15 colon it was -45.6% (active); in the assay on HT29 colon, -57.8% (active). For the same compound, the growth in the assay with SNB-75 CNS is 96.6%; with SNB-19 CNS, 0.775% (active); in the assay on U251 CNS, -35.5% (active); in the assay on PC-3 prostate, 64.9%; with SK-MEL-5 melanoma, 30.7%; with UACC-62 melanoma, -82.1% (active). Also, the growth is -85.1% (active) with LOX IMVI melanoma and -70.9% (active) in the assay with SK-MEL-28 melanoma.

Turning to `CCOC(=O)c1csc(NC(=O)COc2cccc(/C=C3\Oc4cc(OC)ccc4C3=O)c2)n1`, the growth in the assay on DU-145 prostate is 102%; with K-562 leukemia, 52.1%; with MALME-3M melanoma, 109%; in the assay with MDA-MB-231 breast, 67.9%; in the assay with RXF 393 renal, 114%; in the assay with SF-268 CNS, 109%. For the same compound, the growth in the assay on SF-295 CNS was 121%; in the assay on SF-539 CNS, 106%; with UACC-257 melanoma, 91.7%; with M14 melanoma it was 111%; in the assay with HCT-15 colon it was 79.2%; in the assay on HT29 colon, 101%. For the same compound, the growth in the assay with SNB-75 CNS was 78.4%; with SNB-19 CNS it was 83.4%; in the assay on U251 CNS, 79.2%; in the assay on PC-3 prostate, 78.3%; in the assay on SK-MEL-5 melanoma it was 98.5%; in the assay on UACC-62 melanoma, 79%. In addition, the figures for the growth in the assay with LOX IMVI melanoma and with SK-MEL-28 melanoma were 66.7% and 119%, respectively.

`Cc1c(C(=O)OC(=NC2CCCCC2)NC2CCCCC2)sc2c1c(=O)nc1c(C#N)n[nH]n12`: the growth with DU-145 prostate is 110%; in the assay with K-562 leukemia, 82.7%; in the assay on MALME-3M melanoma, 113%; in the assay with MDA-MB-231 breast, 113%; with RXF 393 renal it was 99.2%; in the assay on SF-268 CNS, 106%. In addition, the growth in the assay with SF-295 CNS is 109%; in the assay on SF-539 CNS it was 104%; in the assay on UACC-257 melanoma, 102%; in the assay with M14 melanoma, 103%; in the assay with HCT-15 colon it was 114%; with HT29 colon, 96.2%. For the same compound, the growth in the assay on SNB-75 CNS is 89.9%; with SNB-19 CNS it was 109%; in the assay with U251 CNS, 107%; in the assay on PC-3 prostate it was 118%; with SK-MEL-5 melanoma, 110%; with UACC-62 melanoma, 106%. The growth was 94.8% with LOX IMVI melanoma and 100% in the assay on SK-MEL-28 melanoma.

With `CCc1c2c(nc3ccc(OC(=O)NCc4ccc(B5OC(C)(C)C(C)(C)O5)cc4)cc13)-c1cc3c(c(=O)n1C2)COC(=O)[C@]3(O)CC`, the growth with DU-145 prostate is 3.45% (active); in the assay with K-562 leukemia, 10.8%; in the assay with MALME-3M melanoma, -44.1% (active); with MDA-MB-231 breast, 13%; in the assay with RXF 393 renal, -61.9% (active); in the assay with SF-268 CNS it was -5.02% (active). For the same compound, the growth is -0.543% (active) in the assay on SF-295 CNS; -47.1% (active) in the assay with SF-539 CNS; -44.5% (active) in the assay on UACC-257 melanoma; -16.1% (active) in the assay with M14 melanoma; 10.4% in the assay with HCT-15 colon; 25.2% in the assay with HT29 colon. Moreover, the growth in the assay with SNB-75 CNS is -22.1% (active); in the assay on SNB-19 CNS, 1.93% (active); with U251 CNS, -33.3% (active); with PC-3 prostate it was 14.7%; in the assay on SK-MEL-5 melanoma, -87.4% (active); in the assay with UACC-62 melanoma it was -80.5% (active). In addition, the growth in the assay with LOX IMVI melanoma is -71.6% (active); in the assay on SK-MEL-28 melanoma, 3.27% (active).

For `COc1ccc(-c2nc(SCCC(C)C)nc(N/N=C\c3ccccc3O)c2C#N)cc1`, the growth in the assay on DU-145 prostate was 95.7%; with K-562 leukemia, 91.6%; with MALME-3M melanoma, 89.6%; in the assay with MDA-MB-231 breast, 85.1%; in the assay on RXF 393 renal, 76.1%; in the assay with SF-268 CNS, 78%. Moreover, the growth was 94.2% in the assay on SF-295 CNS; 90.9% in the assay on SF-539 CNS; 89.8% in the assay with UACC-257 melanoma; 98.3% in the assay on M14 melanoma; 86.6% in the assay with HCT-15 colon; 103% in the assay on HT29 colon. Moreover, the growth in the assay on SNB-75 CNS is 74.8%; in the assay on SNB-19 CNS, 72.4%; in the assay with U251 CNS, 60.5%; in the assay with PC-3 prostate, 92.3%; in the assay on SK-MEL-5 melanoma, 94.2%; in the assay with UACC-62 melanoma, 90%. In addition, the growth in the assay on LOX IMVI melanoma is 84.6%; in the assay with SK-MEL-28 melanoma, 99.1%.

In the case of `COc1cccc(-c2nn(-c3ccccc3)cc2-c2ccnc(NCCCNC(=O)c3ccc(F)cc3)c2)c1`, the growth is 65.5% with DU-145 prostate; 16.9% with K-562 leukemia; 48.2% in the assay on MALME-3M melanoma; 51.3% in the assay with MDA-MB-231 breast; 56.3% in the assay with RXF 393 renal; 53.7% in the assay on SF-268 CNS. Also, the growth in the assay on SF-295 CNS is 36.5%; with SF-539 CNS it was 68.3%; in the assay with UACC-257 melanoma it was 42.3%; in the assay on M14 melanoma it was 20.3%; in the assay with HCT-15 colon it was 24.9%; in the assay with HT29 colon, 11.7%. For the same compound, the growth in the assay on SNB-75 CNS is 46.2%; in the assay on SNB-19 CNS, 67.2%; with U251 CNS it was 36.4%; in the assay on PC-3 prostate it was 27.1%; in the assay with SK-MEL-5 melanoma, 6.09% (active); in the assay with UACC-62 melanoma, 40.1%. Besides, the results for the growth in the assay with LOX IMVI melanoma and in the assay with SK-MEL-28 melanoma were 55.7% and 58.7%, respectively.

Take `COc1cc2nc(Cl)nc(Nc3ccc(S(=O)(=O)Nc4nccs4)cc3)c2cc1OC`: the growth is 119% with DU-145 prostate; 115% in the assay with K-562 leukemia; 112% in the assay with MALME-3M melanoma; 109% with MDA-MB-231 breast; 110% with RXF 393 renal; 109% in the assay on SF-268 CNS. Moreover, the growth with SF-295 CNS was 104%; in the assay with SF-539 CNS it was 85.9%; with UACC-257 melanoma, 103%; with M14 melanoma, 100%; in the assay with HCT-15 colon it was 96.3%; with HT29 colon it was 117%. In addition, the growth in the assay with SNB-75 CNS was 87.1%; in the assay with SNB-19 CNS, 102%; in the assay with U251 CNS it was 96.3%; in the assay with PC-3 prostate, 91.6%; with SK-MEL-5 melanoma it was 102%; with UACC-62 melanoma it was 96%. Also, the growth was 86.5% with LOX IMVI melanoma and 115% in the assay on SK-MEL-28 melanoma.
